Results published in PubChem BioAssay (NCATS).
Records with an inconclusive call do not appear. Calls of active or inactive are those of the source. Calls follow the shape of the dose curve; as a rule, active = well fitted cell-killing curve with a large enough effect; inconclusive = small, poorly fitted or top-dose-only effect, or effect the other way; inactive = flat fitted curve, though single readings scatter. *1 amine or outer side, *2 acyl side, *3 side chain or, on linkers, in order; H or OH if unused. Where a SMILES comes first, the peptide text is derived from it. Bridges are numbered along the chain shown (N, C = ends). [ ]: non-standard residue; d: D form. The star is where a group is joined. pTerphenylCO(4''-OnC5H11) = CCCCCOc1ccc(-c2ccc(-c3ccc(C(=O)*)cc3)cc2)cc1; Orn(4R-OH,5R-OH) = O=C([C@H](C[C@@H](O)[C@@H](O)N[*:3])N[*:1])[*:2]; hTyr(3S-OH,4S-OH) = N[C@H](C(=O)O)[C@H](O)[C@@H](O)c1ccc(O)cc1; Pro(3S-OH,4S-Me) = C[C@H]1CN[C@H](C(=O)O)[C@H]1O; Hyp = O=C(O)[C@@H]1C[C@@H](O)CN1

Legend:
Experiment in all cases: Primary qHTS to identify gynecologic anti-cancer compounds using libraries of approved drugs and bioactive compounds (AID 1345084); also: nearly all actives have a fitted effect of over 55% in size
Settings in all cases: Gynecologic cancer cell panel viability, ATPlite luminescence, 48 h; series mostly up to 57.5 µM
SKOV3 = test system: SKOV3
How it was run: (§1)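 Cells, 1,000 per well, were allowed to settle for 16 h at 37 C before compound addition. Five concentrations were tested for 48 h, and viability was read by ATPlite luminescence after 15 min at room temperature.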

Tov-21-G = test system: Tov-21-G
How it was run: as §1

Tov112D = test system: Tov112D
How it was run: as §1
% is scaled to controls: 0 for no effect and ±100 for the full control effect.

CC1(C)CCC2(C(=O)OC3OC(COC4OC(CO)C(O)C(O)C4O)C(O)C(O)C3O)CCC3(C)C(=CCC4C5(C)CCC(OC6OCC(O)C(O)C6O)C(C)(C)C5CCC43C)C2C1O (configuration not stated)
inactive: activity change, negative = cytotoxicity (SKOV3) -2.57% [at 11.6 µM] | activity change, negative = cytotoxicity (Tov-21-G) 0.233% [at 11.6 µM] | activity change, negative = cytotoxicity (Tov112D) -9.09% [at 11.6 µM]

O=c1cc(N2CCN(c3cccc(C(F)(F)F)c3)CC2)[nH]c(=O)n1C1CCCCC1
inactive: Potency (SKOV3) | Potency (Tov-21-G) | Potency (Tov112D)

CC(=O)OC1CC2(C)C(CCC(C)C23Cc2c(O)cc(CO)c(C=O)c2O3)C(C)(C)C1O (configuration not stated)
inactive: Potency (SKOV3) | Potency (Tov-21-G) | Potency (Tov112D)

Cc1cc2c(c(=O)o1)C=C1CC[C@H]([C@H](C)Cn3cnc(=N)c4[nH]cnc43)C[C@@H]1O2
inactive: Potency (SKOV3) | Potency (Tov-21-G) | Potency (Tov112D)

CCCCCOc1ccc(-c2ccc(-c3ccc(C(=O)N[C@H]4C[C@@H](O)[C@@H](O)NC(=O)[C@@H]5[C@@H](O)[C@@H](C)CN5C(=O)[C@H]([C@@H](C)O)NC(=O)[C@H]([C@H](O)[C@@H](O)c5ccc(O)cc5)NC(=O)[C@@H]5C[C@@H](O)CN5C(=O)[C@H]([C@@H](C)O)NC4=O)cc3)cc2)cc1 ({pTerphenylCO(4''-OnC5H11)}-[Orn(4R-OH,5R-OH)]T[Hyp][hTyr(3S-OH,4S-OH)]T[Pro(3S-OH,4S-Me)]; lactam 1-C)
inactive: Potency (SKOV3) | Potency (Tov-21-G) | Potency (Tov112D)

CC1(CO)CC(O)[C@]2(C(=O)O)CCC34CC3(C=CC3[C@]5(C)C(CC[C@]34C)C(C)(CO)[C@@H](O)[C@H](O)[C@@H]5O)C2C1 (some centres not stated)
inactive: Potency (SKOV3) | Potency (Tov-21-G) | Potency (Tov112D)

COC(=O)C[C@H]1C(C)(C)[C@H](OC(=O)c2ccccc2)C2CC3=C4CC(=O)O[C@@H](c5ccoc5)[C@]4(C)CCC3[C@@]1(C)C2=O (some centres not stated)
inactive: Potency (SKOV3) | Potency (Tov-21-G) | Potency (Tov112D)

CC(C)C[C@H](C(=O)O)c1cc(-c2ccc(C(F)(F)F)cc2)cc(-c2ccc(C(F)(F)F)cc2)c1
inactive: Potency (SKOV3) | Potency (Tov-21-G) | Potency (Tov112D)

CC1(C)C2CCC(CO[C@@H]3O[C@H](CO[C@@H]4OC[C@](O)(CO)[C@H]4O)[C@@H](O)[C@H](O)[C@H]3O)C1C2 (some centres not stated)
inactive: Potency (SKOV3) | Potency (Tov-21-G) | Potency (Tov112D)

COC(=O)c1ccnc(-c2cc(C(=O)Nc3ccc(C4(N)CC4)cc3)ccn2)c1
inactive: Potency (SKOV3) | Potency (Tov-21-G) | Potency (Tov112D)

N#Cc1ccc(COC[C@H]2O[C@@H](n3c(NCc4ccc(Cl)c(Cl)c4)nc4c(N)ncnc43)[C@H](O)[C@@H]2O)cc1
inactive: Potency (SKOV3) | Potency (Tov-21-G) | Potency (Tov112D)

O=C(NCc1ccccc1)c1ccc2c(=O)n(-c3cccc(C(F)(F)F)c3)c(=S)[nH]c2c1
inactive: Potency (SKOV3) | Potency (Tov-21-G) | Potency (Tov112D)

Cc1ccc(OC[C@H](O)[C@H](C)NC(C)C)c2c1CCC2
inactive: Potency (SKOV3) | Potency (Tov-21-G) | Potency (Tov112D)

O=C(NCC(=O)N1CCCC1)Nc1ccc2cnccc2c1
inactive: Potency (SKOV3) | Potency (Tov-21-G) | Potency (Tov112D)

CN[C@@H]1[C@H](O[C@H]2[C@H](O[C@@H]3[C@@H](O)[C@H](O)[C@@H](N=C(N)N)[C@H](O)[C@H]3N=C(N)N)O[C@@H](C)[C@]2(O)CO)O[C@@H](CO)[C@H](O)[C@H]1O
inactive: Potency (SKOV3) | Potency (Tov-21-G) | Potency (Tov112D)

CCOC(=O)N1CCC(N2CCC[C@@H](NC(=O)c3ccccc3C)C2)CC1
inactive: Potency (SKOV3) | Potency (Tov-21-G) | Potency (Tov112D)

O=C(Nc1ccc(N(Cc2ccsc2)C(=O)Cn2nnc3ccccc32)cc1)C1CC1
inactive: Potency (SKOV3) | Potency (Tov-21-G) | Potency (Tov112D)

CC(=O)OC[C@]12[C@H](OC(C)=O)[C@H](OC(=O)c3ccccc3)[C@@H]3[C@@H](OC(C)=O)[C@]1(OC3(C)C)[C@H](C)C[C@H](OC(C)=O)[C@@H]2OC(=O)c1ccccc1
inactive: Potency (SKOV3) | Potency (Tov-21-G) | Potency (Tov112D)

C=CC(C)(C)C12CC3C(=O)N4C(CC5(C(C)(C)C=C)c6ccccc6NC45)C(=O)N3C1Nc1ccccc12 (configuration not stated)
inactive: Potency (SKOV3) | Potency (Tov-21-G) | Potency (Tov112D)

O=C(O)c1cccc(-c2ccc(-c3cn(C(=O)N4CCCCC4Cc4ccccc4)nn3)cc2)c1 (configuration not stated)
inactive: Potency (SKOV3) | Potency (Tov-21-G) | Potency (Tov112D)

CC(C)(C)C1CCN(C(=O)n2ncc(C(O)(c3ccccc3)c3ccccc3)n2)CC1
inactive: Potency (SKOV3) | Potency (Tov-21-G) | Potency (Tov112D)

COc1ccc2cc(-c3cc(-c4cc(Cl)cc(Cl)c4)nn3C(C)c3ccc(C(=O)NCCC(=O)O)cc3)ccc2c1 (configuration not stated)
inactive: Potency (SKOV3) | Potency (Tov-21-G) | Potency (Tov112D)

CCC(=O)N1CCOc2c(cc(-c3ccc(OC)c(OC)c3)cc2OC[C@H]2CCCN(C)C2)C1
inactive: Potency (SKOV3) | Potency (Tov-21-G) | Potency (Tov112D)

C[C@@H]1C[C@H]2O[C@@]3(O[C@@H]2C(C)(C)O)C(O)[C@@]2(C)C4CCC5C(C)(C)[C@@H](O[C@H]6OC[C@H](O)[C@@H](O)[C@@H]6O)CC[C@@]56C[C@@]46CC[C@]2(C)C13 (some centres not stated)
inactive: Potency (SKOV3) | Potency (Tov-21-G) | Potency (Tov112D)

O=C(C1CCCCC1)N(CCN1CCN(c2ccccc2O)CC1)c1ccccn1
inactive: Potency (SKOV3) | Potency (Tov-21-G) | Potency (Tov112D)

CCCCCc1ccc(/C=C/C(=O)Nc2cc(Cl)ccc2C(=O)O)cc1
inactive: Potency (SKOV3) | Potency (Tov-21-G) | Potency (Tov112D)

CC(=O)O[C@@H]1CC[C@@]2(C)C(CC[C@]3(C)C2[C@H](O)C=C2[C@H]4[C@@H](C)[C@H](C)CC[C@]4(C)CC[C@]23C)[C@@]1(C)C(=O)O (some centres not stated)
inactive: Potency (SKOV3) | Potency (Tov-21-G) | Potency (Tov112D)

CC(=O)O[C@@H]1CC2C(C)(C)C(=O)C=C[C@]2(C)C2CC[C@@]3(C)[C@H](c4ccoc4)OC(=O)[C@H]4O[C@]43[C@@]21C (some centres not stated)
inactive: Potency (SKOV3) | Potency (Tov-21-G) | Potency (Tov112D)

Cc1ccc(C2(C(=O)N3CCC(n4nc(-c5ccccc5)oc4=O)CC3)CC2)cc1
inactive: Potency (SKOV3) | Potency (Tov-21-G) | Potency (Tov112D)

CNCCCC1(c2ccccc2)OC(C)(C)c2ccccc21 (configuration not stated)
inactive: Potency (SKOV3) | Potency (Tov-21-G) | Potency (Tov112D)

Cc1cnn(-c2ccccc2)c1NC(=O)COCc1ccccc1
inactive: Potency (SKOV3) | Potency (Tov-21-G) | Potency (Tov112D)

COc1ccccc1C(=O)Nc1cccc(NC(=O)c2cccc(C)c2)c1
inactive: Potency (SKOV3) | Potency (Tov-21-G) | Potency (Tov112D)

COc1c(C(C)C)c(O)c(O)c2c1C(OC)[C@H]1OC(=O)[C@@]23CCCC(C)(C)[C@H]13 (some centres not stated)
inactive: Potency (SKOV3) | Potency (Tov-21-G) | Potency (Tov112D)

O=C(NC1(c2ccccc2)CC1)c1c(CN2CCC(N3CCCCC3)CC2)c(-c2cccc(C(F)(F)F)c2)nc2cc(Br)ccc12
inactive: Potency (SKOV3) | Potency (Tov-21-G) | Potency (Tov112D)
